Experimental data: PubChem BioAssay (NCATS)
Inconclusive results are not listed. The source made the active and inactive calls. Unless noted, calls come from the whole dose curve.

Key:
[1] = qHTS for Inhibitors of the Functional Ribonucleoprotein Complex (vRNP) of Lassa (LASV) Arenavirus: LASV Primary Screen - GLuc reporter signal (AID 1347082; calls by dose curve; tested in HEK293 reporter line; note: series mostly up to about 57 µM; nearly all actives have a fitted effect of over 60% in size)
[2] = qHTS for Inhibitors of the Functional Ribonucleoprotein Complex (vRNP) of Lymphocytic Choriomeningitis Arenaviruses (LCMV): Viability assay - alamar blue signal for LCMV Primary Screen (AID 1347085; calls by dose curve; tested in HEK293 reporter line; note: series mostly up to about 57 µM; nearly all actives have a fitted effect of over 80% in size)
[3] = target: Nucleoprotein (Lymphocytic choriomeningitis virus (strain Armstrong)) (UniProt P09992); assay: qHTS for Inhibitors of the Functional Ribonucleoprotein Complex (vRNP) of Lymphocytic Choriomeningitis Arenaviruses (LCMV): LCMV Primary Screen - GLuc reporter signal (AID 1347086); note: series mostly up to about 57 µM; nearly all actives have a fitted effect of over 70% in size
Nucleoprotein (Lymphocytic choriomeningitis virus (strain Armstrong)), sequence (P09992 whole entry, looked up): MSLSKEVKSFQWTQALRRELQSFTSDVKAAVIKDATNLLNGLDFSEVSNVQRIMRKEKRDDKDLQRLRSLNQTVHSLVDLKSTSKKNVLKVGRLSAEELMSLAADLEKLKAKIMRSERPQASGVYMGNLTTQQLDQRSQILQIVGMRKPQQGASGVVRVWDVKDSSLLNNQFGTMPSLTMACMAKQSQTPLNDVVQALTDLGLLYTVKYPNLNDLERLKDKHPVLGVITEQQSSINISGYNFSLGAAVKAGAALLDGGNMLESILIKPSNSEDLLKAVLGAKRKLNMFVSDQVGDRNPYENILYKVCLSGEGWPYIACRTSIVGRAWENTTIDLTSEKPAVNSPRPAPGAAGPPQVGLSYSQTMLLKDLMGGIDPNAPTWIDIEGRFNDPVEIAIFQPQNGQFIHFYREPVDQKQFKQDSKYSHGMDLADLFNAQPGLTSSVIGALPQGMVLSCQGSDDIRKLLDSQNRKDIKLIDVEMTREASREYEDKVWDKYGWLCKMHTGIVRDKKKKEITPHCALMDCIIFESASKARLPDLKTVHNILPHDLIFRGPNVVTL

[4] = target: Alpha-galactosidase (Coffea arabica) (UniProt Q42656); assay: Counterscreen for Glucocerebrosidase Inhibitors: qHTS Assay for Coffee Bean alpha-Galactosidase at pH 4.5 (AID 957; active = well fitted curve in the direction sought with a large enough effect; an effect the other way counts as inactive or inconclusive; note: series mostly up to about 77 µM)
Alpha-galactosidase (Coffea arabica), sequence (Q42656 whole entry, looked up): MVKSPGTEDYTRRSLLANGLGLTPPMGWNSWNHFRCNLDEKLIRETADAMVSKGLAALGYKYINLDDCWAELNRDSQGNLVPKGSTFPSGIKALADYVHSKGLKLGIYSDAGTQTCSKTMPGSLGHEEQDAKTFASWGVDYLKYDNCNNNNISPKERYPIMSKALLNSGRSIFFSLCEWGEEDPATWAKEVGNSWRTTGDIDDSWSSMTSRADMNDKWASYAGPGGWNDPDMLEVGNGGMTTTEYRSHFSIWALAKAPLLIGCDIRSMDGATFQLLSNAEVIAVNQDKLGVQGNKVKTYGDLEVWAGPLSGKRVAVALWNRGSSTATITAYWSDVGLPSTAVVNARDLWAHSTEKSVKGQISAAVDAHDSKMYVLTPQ
Outline: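 Green coffee bean enzyme (2 nM final) was incubated with compounds (0.7 nM to 77 uM) and 4-methylumbelliferyl alpha-D-galactopyranoside (80 uM final) in 50 mM citric acid, 0.005% Tween-20, pH 4.5, 20 min at room temperature; AC50 from Hill fits.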

[5] = target: Alpha-galactosidase (Coffea arabica) (UniProt Q42656); assay: Counterscreen for Glucocerebrosidase Inhibitors: qHTS Assay for Coffee Bean alpha-Galactosidase at pH 5.9 (AID 998; active = well fitted curve in the direction sought with a large enough effect; an effect the other way counts as inactive or inconclusive)
Outline: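 Green coffee bean enzyme (2 nM final) was incubated with compounds (0.7 nM–77 uM) and 4-methylumbelliferyl alpha-D-galactopyranoside (80 uM) in citrate buffer pH 5.9, 20 min at room temperature. High-pH stop; fluorescence 365/440 nm; AC50 from Hill fits.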

[6] = Validation screen for inhibitors of Lassa infection (AID 463096)
[7] = Inducers of the Endoplasmic Reticulum Stress Response (ERSR) in human glioma: Validation (AID 504836; active = well fitted curve in the direction sought with a large enough effect; an effect the other way counts as inactive or inconclusive)
Outline: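 Stably transfected U87-MG human glioma cells carrying a GRP78-based luminescent sensor were seeded at 1000 cells/well, pin-dosed with compounds and incubated 16 h. Luciferase reagent was then added, and end-point luminescence was read after 10 min at room temperature.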

[8] = target: Peroxisome proliferator-activated receptor delta (Homo sapiens) (UniProt Q03181); assay: qHTS assay for small molecule agonists of peroxisome proliferator-activated receptor delta signaling (AID 588534)
Peroxisome proliferator-activated receptor delta (Homo sapiens), sequence (Q03181 whole entry, looked up): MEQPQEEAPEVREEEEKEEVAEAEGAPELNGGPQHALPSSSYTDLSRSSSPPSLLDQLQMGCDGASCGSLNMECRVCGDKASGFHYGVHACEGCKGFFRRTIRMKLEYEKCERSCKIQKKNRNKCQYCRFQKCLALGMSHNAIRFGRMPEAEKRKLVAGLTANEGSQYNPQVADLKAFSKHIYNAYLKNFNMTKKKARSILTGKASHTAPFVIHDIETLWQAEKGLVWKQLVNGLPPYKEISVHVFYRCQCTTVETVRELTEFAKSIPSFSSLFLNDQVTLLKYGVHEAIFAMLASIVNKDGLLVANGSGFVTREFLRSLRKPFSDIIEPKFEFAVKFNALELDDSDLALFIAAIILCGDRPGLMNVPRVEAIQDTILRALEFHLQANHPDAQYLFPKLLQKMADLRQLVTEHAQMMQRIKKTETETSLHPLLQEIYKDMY
Outline: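 Cell-based beta-lactamase reporter assay run in agonist mode: cells seeded and incubated 5 hrs at 37 C, compounds added and incubated 18 hrs at 37 C. CCF4 dye fluorescence read after 2 hrs at RT; EC50 and efficacy from Hill fits.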

[9] = Primary qHTS for inhibitors of SARS-S pseudo-typed particle cell entry (AID 1479145); note: nearly all actives have a fitted effect of over 45% in size
[10] = Primary qHTS for Huh7 cytotoxicity: counterscreen for inhibitors of MERS-S pseudotyped particle cell entry (AID 1479147); conditions: outcome: dose series up to 57.1 µM unless noted
[11] = Primary qHTS for Vero E6 cytotoxicity: counterscreen for inhibitors of SARS-S pseudo-typed particle cell entry (AID 1479150); conditions: outcome: dose series up to 57.1 µM unless noted
[12] = Cytotoxicity counterscreen for inhibitors of SARS-CoV-2 cell entry (AID 1645845); note: nearly all actives have a fitted effect of over 50% in size
Outline: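 Expi293F/hACE2 cells seeded overnight; cpd pin-transferred in DMSO, 1 h preincubation, + media, 48 h 37 C 5% CO2; ATPLite 1step luminescence; normalized to cells and no cells.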

Measured: Potency

Nc1ncn([C@@H]2O[C@H](CO)[C@@H](O)[C@@H]2O)c(=O)n1
inactive: [1] | [2] | [3]

C[C@]12CC[C@@H]3c4ccc(O)cc4CC[C@H]3[C@@H]1CC[C@@H]2O
not listed: [12]
inactive: all other assays above

NS(=O)(=O)c1ccc(Nc2nc(OCC3CCCCC3)c3[nH]cnc3n2)cc1
inactive: [1] | [2] | [3] | [12]
